# Test results taken from PubChem BioAssay (EPA / NIEHS).
# Results filed as inconclusive are left out. Active and inactive are the calls of the source. How the source made its calls, unless noted: active means hit-call score of the fitted dose curve at least 0.9, where 1 is the maximum; inconclusive means response in the unintended direction; inactive means score below 0.9. Where a SMILES comes first, the peptide text is derived from it. [ ]: non-standard residue; d: D form. The star is where a group is joined. Sta = CC(C)C[C@H](N)[C@@H](O)CC(=O)O; Isovaleryl = CC(C)CC(=O)*
# Experiments:
# [1] = biological target: Cellular tumor antigen p53 (Homo sapiens) (UniProt P04637); experiment: TOX21_p53_BLA_p2_ratio: Tox21 HCT-116 p53 Agonism Beta-lactamase Assay, Ratio, Phase 2 (AID 2283592)
# How it was run: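 Plated HCT116 p53-bla cells (4000/well) received compound after 5 h, then 16 h at 37C/5% CO2. CCF4-AM added, 2 h RT. Ratio of 460 to 530 nm emission taken as the p53 reporter signal.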
# [2] = TOX21_p53_BLA_p5_viability: Viability Assessment in the Tox21 HCT-116 p53 Agonism Beta-lactamase Assay, Phase 5 (AID 2283600)
# How it was run: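 Workflow: seed 4000 cells per well, wait 5 h, add compounds (DMSO, 217-fold dilution), incubate 16 h, load CCF4-AM 2 h, add CellTiter-Glo, read luminescence after 30 min.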
# [3] = biological target: Cellular tumor antigen p53 (Homo sapiens) (UniProt P04637); experiment: TOX21_p53_BLA_p4_ratio: Tox21 HCT-116 p53 Agonism Beta-lactamase Assay, Ratio, Phase 4 (AID 2283601)
# How it was run: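 Signal is the blue/green (460nm/530nm) ratio of cleaved versus uncleaved CCF4-AM substrate, read after 2 h substrate loading. Cells were HCT116 carrying the p53-responsive beta-lactamase reporter, dosed 16 h at 37C, 5% CO2; CellTiter-Glo measured in parallel.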
# [4] = biological target: Cellular tumor antigen p53 (Homo sapiens) (UniProt P04637); experiment: TOX21_p53_BLA_p5_ratio: Tox21 HCT-116 p53 Agonism Beta-lactamase Assay, Ratio, Phase 5 (AID 2283599)
# How it was run: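 Beta-lactamase reporter ratio (blue 460 nm over green 530 nm, 405 nm excitation) after 2 h CCF4-AM loading, in HCT-116 cells exposed 16 h at 37 C to compounds pinned at 217-fold dilution. Increases relative to DMSO baseline scored.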
# [5] = CCTE_Harrill_HTTr_Viability_MCF7: CCTE's 6-hour Cell Viability Assessment for the High-Throughput Transcriptomics (HTTr) Platform, in MCF-7 cells cultured in DMEM + 10% fetal bovine serum, Harrill Lab (AID 2284010; active means hit-call score of the fitted dose curve at least 0.9, where 1 is the maximum; inactive means score below 0.9)
# How it was run: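 Read-out is propidium iodide gain of signal by high-content imaging, reflecting membrane integrity loss. Measurements are taken 6 h after dosing, eight concentrations per chemical, with DMSO serving as baseline for bidirectional curve fitting.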
# [6] = CCTE_Harrill_HTTr_Apoptosis_MCF7: CCTE's 6-hour Apoptosis Assessment for the High-Throughput Transcriptomics (HTTr) Platform, in MCF-7 cells cultured in DMEM + 10% fetal bovine serum, Harrill Lab (AID 2284011; active means hit-call score of the fitted dose curve at least 0.9, where 1 is the maximum; inactive means score below 0.9)
# How it was run: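 MCF-7 (DMEM + 10% FBS), 384-well; 8-pt dilution series, 6 h chemical exposure; caspase-3/7 activation via CellEvent Caspase 3/7 Green, HCI; bidirectional fit vs DMSO.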
# [7] = CCTE_Harrill_HTTr_CellCount_MCF7: CCTE's Cell Proliferation Assessment for the High-Throughput Transcriptomics (HTTr) Platform, Harrill Lab (AID 2284012);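 further: cells exposed to compound for six hours; intended direction is loss of nuclei count meaning fewer cells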
# How it was run: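 Cell count served as viability reporter: loss of Hoechst-stained nuclei, counted by high content imaging, marks decreased growth or survival. Exposure was 6 h in MCF-7 cells across eight concentrations, with DMSO as baseline.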
# [8] = TOX21_p53_BLA_p3_viability: Viability Assessment in the Tox21 HCT-116 p53 Agonism Beta-lactamase Assay, Phase 3 (AID 2283593);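 further: cells exposed to compound for 16 h before reading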
# How it was run: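 Cellular ATP was quantified by CellTiter-Glo luminescence, read after 30 min at room temperature. Beforehand, HCT116 cells (4000/well) received compound 5 h post-seeding, 217-fold diluted from DMSO, then incubated 16 h at 37C.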
# [9] = biological target: Cellular tumor antigen p53 (Homo sapiens) (UniProt P04637); experiment: TOX21_p53_BLA_p3_ratio: Tox21 HCT-116 p53 Agonism Beta-lactamase Assay, Ratio, Phase 3 (AID 2283596)
# How it was run: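 Cells were seeded at 4000/well, rested 5 h at 37C, then dosed with DMSO compound solutions (217-fold dilution) for 16 h. CCF4-AM substrate was loaded for 2 h at room temperature, and the 460/530 nm emission ratio was fitted for gain of signal versus DMSO.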
# [10] = TOX21_p53_BLA_p4_viability: Viability Assessment in the Tox21 HCT-116 p53 Agonism Beta-lactamase Assay, Phase 4 (AID 2283597);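 further: hits lower the luminescence signal meaning cytotoxicity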
# How it was run: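 Readout: ATP luminescence (CellTiter-Glo), measured 30 min after reagent addition at RT. The reagent followed a 2 h CCF4-AM incubation, and the cells had been exposed to compound for 16 h at 37C.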
# [11] = biological target: PGR (gene 5241) (UniProt P06401); experiment: TOX21_PR_BLA_Followup_Agonist_ratio: Tox21 HEK293 Progesterone Receptor (PR) Agonism Beta-lactamase Follow-Up Assay, Ratio (AID 2283933)
# How it was run: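 Cells were seeded and held 6 hr before compound addition, exposed for 16 hr at 37C, then given FRET substrate for 2 hr at room temperature. Agonism was scored from the blue/green substrate cleavage ratio against DMSO controls.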
# [12] = biological target: PGR (gene 5241) (UniProt P06401); experiment: TOX21_PR_BLA_Followup_Antagonist_ratio: Tox21 HEK293 Progesterone Receptor (PR) Antagonism Beta-lactamase Follow-Up Assay, Ratio (AID 2283934);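 further: PR-UAS-bla HEK293T cells stimulated with 1 nM R5020 agonist for 16 hr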
# How it was run: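 Cells are plated, rested 6 hr, then dosed with test compound in DMSO and challenged with 1 nM promegestone. After 16 hr incubation, substrate loading for 2 h at room temperature precedes fluorescence reading; viability is measured in the same wells.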
# [13] = TOX21_PR_BLA_Followup_Agonist_viability: Viability Assessment in the Tox21 HEK293 Progesterone Receptor (PR) Agonism Beta-lactamase Follow-Up Assay (AID 2283935);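 further: signal loss means lower viability so actives are cytotoxic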
# How it was run: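 Cells were plated in medium with 2% charcoal-stripped FBS and rested 6 hr. Compounds in DMSO were then added for 16 hr at 37C, followed by the FRET substrate step and CellTiter-Glo luminescence after 30 min.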
# [14] = biological target: PGR (gene 5241) (UniProt P06401); experiment: TOX21_PR_LUC_Followup_Agonist: Tox21 HEK293 Progesterone Receptor (PR) Agonism Luciferase Follow-Up Assay (AID 2283937; active means hit-call score of the fitted dose curve at least 0.9, where 1 is the maximum; inactive means score below 0.9)
# How it was run: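 Seed HEK293-PR-A-luc cells, wait 5 h, add compounds in DMSO, incubate 16 h at 37C, add ONE-Glo, read luminescence after 30 min. Activity is increase over DMSO controls; run with a viability counter-screen.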
# [15] = TOX21_PR_LUC_Followup_Antagonist_viability: Viability Assessment in the Tox21 HEK293 Progesterone Receptor (PR) Antagonism Luciferase Follow-Up Assay (AID 2283940)
# How it was run: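 HEK293-PR-A-luc, 3,000 cells/well; 5 h at 37C/0% CO2; compound pin transfer; 16 h incubation; CellTiter-Glo ATP luminescence, signal loss = cytotoxicity.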
# [16] = TOX21_PR_LUC_Followup_Agonist_viability: Viability Assessment in the Tox21 HEK293 Progesterone Receptor (PR) Agonism Luciferase Follow-Up Assay (AID 2283941);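 further: loss of signal means cytotoxicity so actives lower viability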
# How it was run: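 Multiplexed viability endpoint of the PR agonist luciferase follow-up: HEK293-PR-A-luc cells treated 16 h at 37C, with viability scored as decrease in CellTiter-Glo ATP signal.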
# PGR (gene 5241), sequence (P06401 whole entry, looked up): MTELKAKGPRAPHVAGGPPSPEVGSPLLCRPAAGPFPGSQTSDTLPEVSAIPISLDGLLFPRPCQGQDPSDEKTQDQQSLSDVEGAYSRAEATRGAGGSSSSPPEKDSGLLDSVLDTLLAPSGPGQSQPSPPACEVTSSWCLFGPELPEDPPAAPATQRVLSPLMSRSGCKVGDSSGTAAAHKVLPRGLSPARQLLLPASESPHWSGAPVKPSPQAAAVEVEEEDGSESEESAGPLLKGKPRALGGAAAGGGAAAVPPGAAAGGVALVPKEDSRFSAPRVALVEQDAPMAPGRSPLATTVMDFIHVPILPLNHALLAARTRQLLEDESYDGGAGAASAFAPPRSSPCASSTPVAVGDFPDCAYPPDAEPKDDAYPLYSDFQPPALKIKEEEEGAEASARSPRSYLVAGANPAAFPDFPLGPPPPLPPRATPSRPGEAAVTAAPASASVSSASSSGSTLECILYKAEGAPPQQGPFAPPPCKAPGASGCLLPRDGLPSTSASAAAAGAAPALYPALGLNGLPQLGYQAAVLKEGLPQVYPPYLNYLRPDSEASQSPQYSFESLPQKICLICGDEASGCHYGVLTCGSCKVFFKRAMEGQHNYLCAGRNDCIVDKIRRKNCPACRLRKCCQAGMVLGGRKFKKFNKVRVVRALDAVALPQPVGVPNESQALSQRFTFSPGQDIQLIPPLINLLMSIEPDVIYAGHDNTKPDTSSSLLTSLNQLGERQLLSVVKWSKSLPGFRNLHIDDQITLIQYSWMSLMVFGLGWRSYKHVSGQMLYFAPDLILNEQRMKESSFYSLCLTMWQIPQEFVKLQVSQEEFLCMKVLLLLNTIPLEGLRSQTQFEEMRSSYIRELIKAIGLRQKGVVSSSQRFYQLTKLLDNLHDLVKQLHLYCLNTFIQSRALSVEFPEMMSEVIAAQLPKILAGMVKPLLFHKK
# Cellular tumor antigen p53 (Homo sapiens), sequence (P04637 whole entry, looked up): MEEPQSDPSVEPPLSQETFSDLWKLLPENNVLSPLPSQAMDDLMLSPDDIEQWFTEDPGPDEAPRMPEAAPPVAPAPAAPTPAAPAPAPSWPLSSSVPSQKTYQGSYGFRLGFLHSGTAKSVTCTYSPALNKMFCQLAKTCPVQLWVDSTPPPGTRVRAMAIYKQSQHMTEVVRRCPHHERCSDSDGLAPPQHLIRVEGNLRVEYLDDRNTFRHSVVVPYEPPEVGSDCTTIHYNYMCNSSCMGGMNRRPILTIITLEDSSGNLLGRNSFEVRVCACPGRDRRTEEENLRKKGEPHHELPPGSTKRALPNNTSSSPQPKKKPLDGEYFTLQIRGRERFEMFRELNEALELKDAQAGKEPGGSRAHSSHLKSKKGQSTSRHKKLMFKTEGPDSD
structure (smiles),measurement,setting,value
CC(C)CC(=O)N[C@H](C(=O)N[C@H](C(=O)N[C@@H](CC(C)C)[C@@H](O)CC(=O)N[C@@H](C)C(=O)N[C@@H](CC(C)C)[C@@H](O)CC(=O)O)C(C)C)C(C)C (Isovaleryl-VV[Sta]A[Sta]-OH),outcome,[1],inactive
same,outcome,[2],inactive
same,outcome,[3],inactive
C1CCc2nnnn2CC1,outcome,[1],inactive
same,outcome,[4],inactive
same,outcome,[2],inactive
Cc1ccc2ccccc2c1[N+](=O)[O-],outcome,[1],inactive
same,outcome,[4],inactive
same,outcome,[3],inactive
CCCN(CC)C(CC)C(=O)Nc1c(C)cccc1C (stereo not given),outcome,[1],inactive
same,outcome,[4],inactive
same,outcome,[2],inactive
CC(C)S,outcome,[1],inactive
same,outcome,[4],inactive
same,outcome,[2],inactive
same,outcome,[3],inactive
C=C(C)C(=O)OCCCCCCOC(=O)C(=C)C,outcome,[1],inactive
same,outcome,[4],inactive
same,outcome,[2],inactive
CCCCCCCCCCCCCCCCOP(=O)([O-])OCC[N+](C)(C)C,outcome,[1],inactive
same,outcome,[4],inactive
CN(C)Cc1ccccc1,outcome,[1],inactive
same,outcome,[4],inactive
same,outcome,[3],inactive
C=CC(C)(O)CC/C=C(/C)CCC=C(C)C (stereo not given),outcome,[1],inactive
same,outcome,[2],inactive
CC1=C(C(=O)O)N2C(=O)[C@@H](NC(=O)[C@H](N)c3ccccc3)[C@H]2SC1,outcome,[1],inactive
same,outcome,[4],inactive
same,outcome,[2],inactive
CC1COc2c(N3CCN(C)CC3)c(F)cc3c(=O)c(C(=O)O)cn1c23 (stereo not given),outcome,[1],inactive
same,outcome,[4],inactive
same,outcome,[3],inactive
CC1(C)O[C@@H]2C[C@H]3[C@@H]4CCC5=CC(=O)C=C[C@]5(C)[C@H]4[C@@H](O)C[C@]3(C)[C@]2(C(=O)CO)O1,outcome,[1],inactive
same,outcome,[4],inactive
same,outcome,[2],inactive
CN1C(=O)c2ccc([N+](=O)[O-])cc2C1=O,outcome,[1],inactive
same,outcome,[4],inactive
same,outcome,[2],inactive
same,outcome,[3],inactive
CC(C)C(=O)c1c(C(C)C)nn2ccccc12,outcome,[1],inactive
same,outcome,[4],inactive
same,outcome,[3],inactive
S=C=Nc1ccc(N=C=S)cc1,outcome,[1],inactive
same,outcome,[4],inactive
same,outcome,[2],inactive
same,outcome,[3],inactive
Cc1ccco1,outcome,[1],inactive
same,outcome,[4],inactive
same,outcome,[3],inactive
CCCCCCCCCCCCCCCC/C=C/C1CC(=O)OC1=O (stereo not given),outcome,[1],inactive
same,outcome,[4],inactive
same,outcome,[3],inactive
Cc1cccc(C(=O)O)c1[N+](=O)[O-],outcome,[1],inactive
same,outcome,[4],inactive
same,outcome,[3],inactive
[K+],outcome,[1],inactive
same,outcome,[4],inactive
same,outcome,[5],inactive
same,outcome,[6],inactive
same,outcome,[7],inactive
CCCCCCCCCCCCCCCCN(C)C,outcome,[1],inactive
same,outcome,[2],inactive
same,outcome,[3],inactive
CO[C@@]1(NC(=O)C(C(=O)O)c2ccc(O)cc2)C(=O)N2C(C(=O)O)=C(CSc3nnnn3C)CO[C@@H]21 (stereo not given in full),outcome,[1],inactive
same,outcome,[4],inactive
same,outcome,[2],inactive
same,outcome,[3],inactive
CN(C)C=Nc1c(I)cc(I)c(CCC(=O)O)c1I,outcome,[1],inactive
same,outcome,[2],inactive
C=C(C)C(=O)OC1CC(C)CC(C)(C)C1 (stereo not given),outcome,[1],inactive
same,outcome,[4],inactive
same,outcome,[3],inactive
O=C1NCCN1CCO,outcome,[1],inactive
same,outcome,[4],inactive
same,outcome,[2],inactive
same,outcome,[3],inactive
O=[N+]([O-])c1c(Cl)cc(Cl)cc1Cl,outcome,[1],inactive
same,outcome,[2],inactive
C=C(C)C(=O)NCCC[N+](C)(C)C,outcome,[1],inactive
same,outcome,[4],inactive
same,outcome,[2],inactive
same,outcome,[3],inactive
c1ccc2c(c1)Sc1ccccc1N2CCN1CCCC1,outcome,[1],inactive
same,outcome,[4],inactive
same,outcome,[3],inactive
CC(=O)Nc1ncc([N+](=O)[O-])s1,outcome,[1],inactive
same,outcome,[4],inactive
same,outcome,[2],inactive
same,outcome,[3],inactive
CCCC(=O)C(=O)O,outcome,[1],inactive
same,outcome,[4],inactive
same,outcome,[2],inactive
same,outcome,[3],inactive
Cc1nc2ccc(Cl)cc2[nH]1,outcome,[1],inactive
same,outcome,[4],inactive
same,outcome,[3],inactive
C1COCCO1,outcome,[1],inactive
same,outcome,[4],inactive
same,outcome,[2],inactive
O=C(CS(=O)Cc1ccco1)NC/C=C\COc1cc(CN2CCCCC2)ccn1 (stereo not given),outcome,[1],inactive
same,outcome,[4],inactive
CCCCCCCCCCCCCCC1CO1 (stereo not given),outcome,[1],inactive
same,outcome,[4],inactive
same,outcome,[3],inactive
N[C@@H](CS)C(=O)O,outcome,[1],inactive
same,outcome,[3],inactive
COC(=O)NN,outcome,[8],inactive
same,outcome,[9],inactive
same,outcome,[10],inactive
same,outcome,[4],inactive
O=C(NCCc1c[nH]c2ccccc12)c1cccnc1,outcome,[1],inactive
same,outcome,[2],inactive
same,outcome,[3],inactive
CCN1CCN(C(=O)N[C@@H](C(=O)N[C@@H]2C(=O)N3C(C(=O)O)=C(CSc4nnnn4C)CS[C@H]23)c2ccc(O)cc2)C(=O)C1=O,outcome,[1],inactive
same,outcome,[3],inactive
C=C(C)C(=O)OCCOCC,outcome,[8],inactive
CN1CC[C@H](c2c(O)cc(O)c3c(=O)cc(-c4ccccc4Cl)oc23)[C@H](O)C1,outcome,[1],inactive
same,outcome,[3],inactive
same,outcome,[11],inactive
same,AC50,[12],206 nM (active)
same,outcome,[13],inactive
same,outcome,[14],inactive
same,outcome,[15],inactive
same,outcome,[16],inactive
NCc1ccc(S(N)(=O)=O)cc1,outcome,[8],inactive
same,outcome,[9],inactive
same,outcome,[10],inactive
same,outcome,[4],inactive
Cc1cc(O)c(Cl)cc1C,outcome,[8],inactive
same,outcome,[9],inactive
same,outcome,[10],inactive
same,outcome,[4],inactive
same,outcome,[2],inactive
COc1ccc2c(c1)C(=O)N(CCc1ccc(S(=O)(=O)NC(=O)NC3CCCCC3)cc1)C(=O)C2(C)C,outcome,[1],inactive
same,outcome,[3],inactive
